# According to PubChem BioAssay (NCI):
# About 79,000 compounds went through this panel and 15% of them were active in at least one assay; those are over-represented in the sample as a whole. Unmarked numbers belong to inactive results. Active and inactive are the calls of the source. No stated cut-off is given here; in the data, active means growth inhibition above about 70%; inactive means the rest.
# Tests used:
# [1] = NCI Yeast Anticancer Drug Screen. Data for the rad52 strain (AID 147);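 further: 0% = growth of vehicle-treated control cultures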; details: S. cerevisiae rad52 mutant growth inhibition, stronger effect = higher value
# Outline: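 Genetically altered yeast (DNA damage repair defect) treated with compound; inhibition calculated relative to vehicle.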
# [2] = NCI Yeast Anticancer Drug Screen. Data for the wt1 strain (AID 149);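 further: 0% = growth of vehicle-treated wt1 cultures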; details: S. cerevisiae wt1 strain (SPY 50644) growth inhibition, stronger effect = higher value
# Outline: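 wt1 strain grown with compound or vehicle; inhibition taken from the growth difference.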
# [3] = NCI Yeast Anticancer Drug Screen. Data for the rad50EPP+ strain (AID 151);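 further: 0% = growth of vehicle-treated control cultures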; details: S. cerevisiae rad50 mutant strain, stronger effect = higher value
# Outline: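 Strain rad50EPP+; compound exposure; % growth inhibition vs vehicle.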
# [4] = NCI Yeast Anticancer Drug Screen. Data for the rad50 strain (AID 155);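 further: 0% = growth of vehicle-only cultures of the same strain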; details: S. cerevisiae rad50 strain growth inhibition, stronger effect = higher value
# Outline: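 DNA repair mutant yeast, compound exposure, growth read-out; inhibition is taken relative to vehicle.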
# [5] = NCI Yeast Anticancer Drug Screen. Data for the mec2-1 strain (AID 157); details: S. cerevisiae mec2-1 strain, stronger effect = higher value
# Outline: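 Cells of the genetically defined mec2-1 yeast strain are incubated with test compound. Inhibition of growth is calculated against vehicle-treated controls.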
# [6] = NCI Yeast Anticancer Drug Screen. Data for the rad14 strain (AID 159);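 further: 0% = growth of vehicle-treated control cultures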; details: S. cerevisiae rad14 strain growth inhibition, stronger effect = higher value
# Outline: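 DNA repair-defective yeast, compound-exposed; % growth inhibition derived by comparison with vehicle-treated controls.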
# [7] = NCI Yeast Anticancer Drug Screen. Data for the sgs1 mgt1 strain (AID 161);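 further: 0% = growth of cultures given vehicle only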; details: S. cerevisiae sgs1 mgt1 strain, stronger effect = higher value
# Outline: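 Test agents were incubated with a DNA-repair-mutant yeast strain. Growth was then read and compared against vehicle-treated controls.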
# [8] = NCI Yeast Anticancer Drug Screen. Data for the CLN2oe strain (AID 163);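 further: 0% = growth of vehicle-only control cultures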; details: S. cerevisiae CLN2oe strain, stronger effect = higher value
# Outline: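 Strain altered in cell-cycle control, incubated with compound; growth compared to solvent-treated controls.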
# [9] = NCI Yeast Anticancer Drug Screen. Data for the cln2 rad14 strain (AID 165);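 further: 0% = growth equal to vehicle treated cultures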; details: S. cerevisiae cln2 rad14 strain, stronger effect = higher value
# Outline: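 The screen exposed genetically defined yeast (cln2 rad14) to test compounds and scored growth inhibition relative to vehicle-treated controls.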
# [10] = NCI Yeast Anticancer Drug Screen. Data for the bub3 strain (AID 167); details: S. cerevisiae bub3 mutant strain, stronger effect = higher value
# Outline: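 In this screen, a yeast mutant lacking normal mitotic checkpoint function is challenged with compound. Relative growth versus vehicle gives the inhibition value.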
# [11] = NCI Yeast Anticancer Drug Screen. Data for the wt2 strain (AID 169);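 further: 0% = growth of vehicle-treated yeast cultures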; details: S. cerevisiae wt2 strain growth inhibition, stronger effect = higher value
# Outline: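 Steps: yeast strain treated with compound; growth recorded; inhibition calculated relative to cultures given vehicle alone.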
# [12] = NCI Yeast Anticancer Drug Screen. Data for the mlh1 strain (AID 171);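 further: 0% = growth of vehicle-treated control cultures of the same strain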; details: S. cerevisiae mlh1 strain growth inhibition, stronger effect = higher value
# Outline: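 Yeast screen: mutant strain plus compound, growth scored against vehicle control wells.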
# [13] = NCI Yeast Anticancer Drug Screen. Data for the sgs1 strain (AID 173);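 further: 0% = growth of vehicle-only control cultures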; details: S. cerevisiae sgs1 mutant, stronger effect = higher value
# Outline: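 Inhibition of yeast growth served as the measure. The mutant strain was treated with each compound, and growth was normalised to cultures receiving vehicle alone.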
# [14] = NCI Yeast Anticancer Drug Screen. Data for the mlh1 rad18 strain (AID 175); details: S. cerevisiae mlh1 rad18 strain growth inhibition, stronger effect = higher value
# Outline: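 Compound-treated yeast growth, normalised to vehicle controls. Strain bears defined DNA repair mutations.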
# [15] = NCI Yeast Anticancer Drug Screen. Data for the rad18 strain (AID 177); details: S. cerevisiae rad18 mutant growth inhibition, stronger effect = higher value
# Outline: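 Inhibition values reflect reduced yeast growth compared with vehicle-treated controls, using a strain engineered with a DNA damage repair defect.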
# [16] = at 5.0 µM (retest, dose inferred, filed as 0.5)
# [17] = at 50.0 µM (retest, dose inferred, filed as 5.0)
smiles,measurement,setting,value
CC1OC(OC2CCCc3c(O)c4c(c(O)c32)C(=O)c2ccccc2C4=O)CC(N)C1O (stereo unspecified),growth inhibition,[1]; at 1.2 µM,3%
same,growth inhibition,[1]; at 3.7 µM,46%
same,growth inhibition,[1]; at 11.0 µM,94% (active)
same,growth inhibition,[1]; at 33.0 µM,98% (active)
same,growth inhibition,[1]; at 100.0 µM,99% (active)
same,growth inhibition,[2]; at 1.2 µM,1%
same,growth inhibition,[2]; at 3.7 µM,12%
same,growth inhibition,[2]; at 11.0 µM,35%
same,growth inhibition,[2]; at 33.0 µM,92% (active)
same,growth inhibition,[2]; at 100.0 µM,99% (active)
same,growth inhibition,[3]; at 1.2 µM,10%
same,growth inhibition,[3]; at 3.7 µM,30%
same,growth inhibition,[3]; at 11.0 µM,73% (active)
same,growth inhibition,[3]; at 33.0 µM,97% (active)
same,growth inhibition,[3]; at 100.0 µM,98% (active)
same,growth inhibition,[4]; at 1.2 µM,-49%
same,growth inhibition,[4]; at 3.7 µM,41%
same,growth inhibition,[4]; [16],60%
same,growth inhibition,[4]; at 11.0 µM,95% (active)
same,growth inhibition,[4]; at 33.0 µM,99% (active)
same,growth inhibition,[4]; [17],98% (active)
same,growth inhibition,[4]; at 50.0 µM,80.7% (active)
same,growth inhibition,[4]; at 100.0 µM,98% (active)
same,growth inhibition,[5]; at 1.2 µM,0%
same,growth inhibition,[5]; at 3.7 µM,-2%
same,growth inhibition,[5]; [16],8%
same,growth inhibition,[5]; at 11.0 µM,4%
same,growth inhibition,[5]; at 33.0 µM,82% (active)
same,growth inhibition,[5]; [17],99% (active)
same,growth inhibition,[5]; at 50.0 µM,53%
same,growth inhibition,[5]; at 100.0 µM,99% (active)
same,growth inhibition,[6]; at 1.2 µM,2%
same,growth inhibition,[6]; at 3.7 µM,12%
same,growth inhibition,[6]; at 11.0 µM,55%
same,growth inhibition,[6]; at 33.0 µM,99% (active)
same,growth inhibition,[6]; at 100.0 µM,99% (active)
same,growth inhibition,[7]; [16],14%
same,growth inhibition,[7]; [17],98% (active)
same,growth inhibition,[7]; at 50.0 µM,70.5% (active)
same,growth inhibition,[8]; at 1.2 µM,2%
same,growth inhibition,[8]; at 3.7 µM,-1%
same,growth inhibition,[8]; at 11.0 µM,2%
same,growth inhibition,[8]; at 33.0 µM,84% (active)
same,growth inhibition,[8]; at 100.0 µM,98% (active)
same,growth inhibition,[9]; [16],-3%
same,growth inhibition,[9]; [17],98% (active)
same,growth inhibition,[9]; at 50.0 µM,43.9%
same,growth inhibition,[10]; at 1.2 µM,-4%
same,growth inhibition,[10]; at 3.7 µM,-5%
same,growth inhibition,[10]; [16],2%
same,growth inhibition,[10]; at 11.0 µM,-7%
same,growth inhibition,[10]; at 33.0 µM,89% (active)
same,growth inhibition,[10]; [17],98% (active)
same,growth inhibition,[10]; at 50.0 µM,52.8%
same,growth inhibition,[10]; at 100.0 µM,98% (active)
same,growth inhibition,[11]; at 1.2 µM,4%
same,growth inhibition,[11]; at 3.7 µM,9%
same,growth inhibition,[11]; at 11.0 µM,61%
same,growth inhibition,[11]; at 33.0 µM,97% (active)
same,growth inhibition,[11]; at 100.0 µM,99% (active)
same,growth inhibition,[12]; at 1.2 µM,-11%
same,growth inhibition,[12]; at 3.7 µM,-6%
same,growth inhibition,[12]; at 11.0 µM,16%
same,growth inhibition,[12]; at 33.0 µM,94% (active)
same,growth inhibition,[12]; at 100.0 µM,99% (active)
same,growth inhibition,[13]; at 1.2 µM,-12%
same,growth inhibition,[13]; at 3.7 µM,-7%
same,growth inhibition,[13]; at 11.0 µM,34%
same,growth inhibition,[13]; at 33.0 µM,97% (active)
same,growth inhibition,[13]; at 100.0 µM,99% (active)
same,growth inhibition,[14]; [16],12%
same,growth inhibition,[14]; [17],99% (active)
same,growth inhibition,[14]; at 50.0 µM,66.2%
same,growth inhibition,[15]; at 1.2 µM,-8%
same,growth inhibition,[15]; at 3.7 µM,0%
same,growth inhibition,[15]; at 11.0 µM,8%
same,growth inhibition,[15]; at 33.0 µM,90% (active)
same,growth inhibition,[15]; at 100.0 µM,99% (active)
COC(=O)CSc1nnc(CSc2ccc(Cl)cc2)n1-c1ccccc1,growth inhibition,[1]; at 1.2 µM,1%
same,growth inhibition,[1]; at 3.7 µM,3%
same,growth inhibition,[1]; at 11.0 µM,5%
same,growth inhibition,[1]; at 33.0 µM,12%
same,growth inhibition,[1]; at 100.0 µM,5%
same,growth inhibition,[2]; at 1.2 µM,-1%
same,growth inhibition,[2]; at 3.7 µM,-2%
same,growth inhibition,[2]; at 11.0 µM,-3%
same,growth inhibition,[2]; at 33.0 µM,0%
same,growth inhibition,[2]; at 100.0 µM,2%
same,growth inhibition,[3]; at 1.2 µM,-2%
same,growth inhibition,[3]; at 3.7 µM,0%
same,growth inhibition,[3]; at 11.0 µM,-2%
same,growth inhibition,[3]; at 33.0 µM,-5%
same,growth inhibition,[3]; at 100.0 µM,-11%
same,growth inhibition,[4]; at 1.2 µM,2%
same,growth inhibition,[4]; at 3.7 µM,4%
same,growth inhibition,[4]; [16],-16%
same,growth inhibition,[4]; at 11.0 µM,9%
same,growth inhibition,[4]; at 33.0 µM,15%
same,growth inhibition,[4]; [17],15%
same,growth inhibition,[4]; at 50.0 µM,6.25%
same,growth inhibition,[4]; at 100.0 µM,12%
same,growth inhibition,[5]; at 1.2 µM,-3%
same,growth inhibition,[5]; at 3.7 µM,-1%
same,growth inhibition,[5]; [16],-9%
same,growth inhibition,[5]; at 11.0 µM,3%
same,growth inhibition,[5]; at 33.0 µM,10%
same,growth inhibition,[5]; [17],18%
same,growth inhibition,[5]; at 50.0 µM,16.9%
same,growth inhibition,[5]; at 100.0 µM,12%
same,growth inhibition,[6]; at 1.2 µM,0%
same,growth inhibition,[6]; at 3.7 µM,2%
same,growth inhibition,[6]; at 11.0 µM,10%
same,growth inhibition,[6]; at 33.0 µM,15%
same,growth inhibition,[6]; at 100.0 µM,13%
same,growth inhibition,[7]; [16],-11%
same,growth inhibition,[7]; [17],68%
same,growth inhibition,[7]; at 50.0 µM,58.5%
same,growth inhibition,[8]; at 1.2 µM,-2%
same,growth inhibition,[8]; at 3.7 µM,6%
same,growth inhibition,[8]; at 11.0 µM,14%
same,growth inhibition,[8]; at 33.0 µM,19%
same,growth inhibition,[8]; at 100.0 µM,19%
same,growth inhibition,[9]; [16],-6%
same,growth inhibition,[9]; [17],43%
same,growth inhibition,[9]; at 50.0 µM,44%
same,growth inhibition,[10]; at 1.2 µM,-1%
same,growth inhibition,[10]; at 3.7 µM,6%
same,growth inhibition,[10]; [16],7%
same,growth inhibition,[10]; at 11.0 µM,22%
same,growth inhibition,[10]; at 33.0 µM,46%
same,growth inhibition,[10]; [17],75% (active)
same,growth inhibition,[10]; at 50.0 µM,74.5% (active)
same,growth inhibition,[10]; at 100.0 µM,57%
same,growth inhibition,[11]; at 1.2 µM,-1%
same,growth inhibition,[11]; at 3.7 µM,1%
same,growth inhibition,[11]; at 11.0 µM,-1%
same,growth inhibition,[11]; at 33.0 µM,1%
same,growth inhibition,[11]; at 100.0 µM,4%
same,growth inhibition,[12]; at 1.2 µM,-1%
same,growth inhibition,[12]; at 3.7 µM,-1%
same,growth inhibition,[12]; at 11.0 µM,2%
same,growth inhibition,[12]; at 33.0 µM,9%
same,growth inhibition,[12]; at 100.0 µM,14%
same,growth inhibition,[13]; at 1.2 µM,-2%
same,growth inhibition,[13]; at 3.7 µM,-3%
same,growth inhibition,[13]; at 11.0 µM,2%
same,growth inhibition,[13]; at 33.0 µM,13%
same,growth inhibition,[13]; at 100.0 µM,15%
same,growth inhibition,[14]; [16],-11%
same,growth inhibition,[14]; [17],32%
same,growth inhibition,[14]; at 50.0 µM,7%
same,growth inhibition,[15]; at 1.2 µM,-1%
same,growth inhibition,[15]; at 3.7 µM,2%
same,growth inhibition,[15]; at 11.0 µM,4%
same,growth inhibition,[15]; at 33.0 µM,8%
same,growth inhibition,[15]; at 100.0 µM,9%
